Laboratory results as given in ChEMBL document CHEMBL3433997, “St. Jude Leishmania screening dataset” (2016).

What was measured:
Assay type in all cases: functional
[1] = target: Solute carrier family 2, facilitated glucose transporter member 1 (Homo sapiens) (UniProt P11166); assay: ST_JUDE_LEISH: Cytotoxicity at 2uM final concentration against transgenic Leishmania Mexicana promastigotes LmGLUT1 that are glucose transport deficient and complemented with the human glucose transporter GLUT1. Activity is measured by DNA content using SYBR green in vitro
[2] = target: Hexose transporter 1 (Plasmodium falciparum) (UniProt O97467); assay: ST_JUDE_LEISH: Cytotoxicity at 2uM final concentration against transgenic Leishmania Mexicana promastigotes LmPfHT that are glucose transport deficient and complemented with the Plasmodium falciparum hexose transporter. Activity is measured by DNA content using SYBR green in vitro
[3] = target: Glucose transporter (Leishmania mexicana) (UniProt O61059); assay: ST_JUDE_LEISH: Cytotoxicity at 2uM final concentration against transgenic Leishmania Mexicana promastigotes LmGT2 that are glucose transport deficient and complemented with the L. Mexicana glucose transporter 2. Activity is measured by DNA content using SYBR green in vitro

Chain of Solute carrier family 2, facilitated glucose transporter member 1 (Homo sapiens) (P11166 whole entry): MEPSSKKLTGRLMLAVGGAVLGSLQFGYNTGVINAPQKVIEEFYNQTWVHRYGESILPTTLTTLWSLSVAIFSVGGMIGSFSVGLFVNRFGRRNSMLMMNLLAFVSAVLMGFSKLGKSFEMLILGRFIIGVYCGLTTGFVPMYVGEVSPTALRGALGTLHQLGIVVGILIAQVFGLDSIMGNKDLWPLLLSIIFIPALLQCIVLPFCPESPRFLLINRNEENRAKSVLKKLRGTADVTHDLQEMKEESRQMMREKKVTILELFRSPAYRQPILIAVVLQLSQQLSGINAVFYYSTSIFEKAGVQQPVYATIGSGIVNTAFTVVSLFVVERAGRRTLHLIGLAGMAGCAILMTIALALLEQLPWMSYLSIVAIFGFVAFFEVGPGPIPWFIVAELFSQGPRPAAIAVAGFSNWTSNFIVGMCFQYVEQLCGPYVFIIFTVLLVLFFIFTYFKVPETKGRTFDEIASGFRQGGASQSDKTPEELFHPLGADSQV

Structure (SMILES)	inhibition [1] [%]	inhibition [2] [%]	inhibition [3] [%]
COc1ccc2nccc([C@@H](O)CN3CCC(NC(=O)c4cc5c(F)cc(F)cc5[nH]4)CC3)c2n1	87	84.1	85.4
CC(C)CNCc1cccc(-c2ccc(CNC3CCN(Cc4ccccc4)CC3)cc2)c1	6.62	7.43	4.78
CN(C)c1ccc(C=C2SC(=O)N=C2Nc2ccccc2)cc1	1.62	0.09	0.57
